GRIN3A LBD mod: NR3A (human) ligand-binding domain modulation | NR3A LBD differential scanning fluorimetry, Tm shift; 0% = protein alone, 100% = glycine-bound protein | Tm shift relative to glycine control, % at 25 µM | 2.5% of 340,000 active;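 active = melting temperature shift of at least 10% of the positive control shift, at one fixed dose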
NadD inh: inhibitors of Staphylococcus aureus NadD | purified NadD enzyme, colorimetric absorbance read-out | inhibition, % at 20 µM | 0.78% of 360,000 active | AID 602399; in the data active = inhibition above about 26%
SMARCA2 act: increases SMARCA2 function in MMTV reporter cells. AID 652017. MG213 cells, MMTV-luciferase reporter, dexamethasone, overnight. activation, % at 9.1 µM. 1% of 370,000 active; in the data active = activation above about 7.8%
esBAF inh: blocks esBAF chromatin remodeling in mouse ES cells | reporter increase, % at 12.5 µM | Bmi1-luciferase knock-in reporter, 24 h; 100% = twice the neutral-well signal | AID 602393 | 2% of 350,000 active; in the data active = activation above about 40%;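 also: a rise in the Bmi1 reporter signal indicates esBAF inhibition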
SKN-1 block: inhibitors of C. elegans SKN-1; C. elegans VP596 Pgst-4::GFP/RFP ratio, acrylamide-induced, 24 h; inhibition, % at 21.8 µM; 0.49% of 360,000 active; AID 624304;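 active = interference check ratio from 0.5 to 1.5 plus GFP to RFP signal ratio inhibition reaching or exceeding a fixed threshold, cut at about 30% in these data, passing the limit was not always enough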
Vif inh: HIV Vif inhibition | HEK293T cells, Vif self-association by quenched fluorescence, imaging, 24 h | 0.35% of 340,000 active | inhibition, % at 7.49 µM | AID 602346; in the data active = inhibition above about 50%, passing the limit was not always enough
Each line names hits and unclear results; the compound was inactive in the other large screens. This is a sample that favours compounds with a hit; in the whole collection about 5.2% have one here.

C[C@@H]1CCCCO[C@H](CN(C)S(=O)(=O)c2ccccc2)[C@H](C)CN([C@@H](C)CO)C(=O)c2cc(NS(=O)(=O)c3ccccc3)ccc2O1	none (no result: GRIN3A LBD mod, NadD inh, SMARCA2 act, SKN-1 block, Vif inh)
COCC(=O)N1[C@@H](C#N)[C@@H](c2ccc(C3=CCCCC3)cc2)[C@@H]1CO	none (no result: GRIN3A LBD mod, NadD inh, SMARCA2 act, SKN-1 block, Vif inh)
Cc1cc(C)n2nc(-c3sccc3-n3cccc3)cc2n1	GRIN3A LBD mod 11 (no result: Vif inh)
COc1ccccc1NC(=O)CN1CCN(C2c3ccccc3-c3ccccc32)CC1	SKN-1 block 37 (no result: Vif inh)
O=C(Nc1nccs1)c1ccc(COc2ccccc2Br)o1	esBAF inh 50
CC(C)(C)OC(=O)NCc1ccc(NC(=O)c2nc[nH]c2C(=O)NCCCCNC(=O)c2[nH]cnc2C(=O)Nc2ccc(CNC(=O)OC(C)(C)C)cc2)cc1	none (no result: SMARCA2 act)
c1cc2c(nn1)CCc1nonc1-2	SKN-1 block 44.1
COc1ccc(-c2csc(Nc3ccc(C)cn3)n2)cc1OC	esBAF inh 60.6
Clc1ccc(Cn2cc(Br)cn2)cc1Cl	SKN-1 block 47
COc1ccc(CNc2oc(-c3cccc4ccccc34)nc2C#N)cc1	none
Cc1cc(N2CCN(S(=O)(=O)c3ccc(Cl)c(Cl)c3)CC2)c2ccccc2n1	Vif inh 85.8
c1ccc2nc(-c3nc4ccccc4o3)ccc2c1	SKN-1 block 80 (no result: Vif inh)
Cc1c(NCc2nc3ccccc3[nH]2)c(=O)n(-c2ccccc2)n1C	SMARCA2 act 7.8 (no result: Vif inh)
N#C[C@@H]1[C@@H](c2ccccc2)[C@H](CO)N1C(=O)Cc1ccccc1	none (no result: GRIN3A LBD mod, NadD inh, SMARCA2 act, SKN-1 block, Vif inh)
CS(=O)(=O)Nc1ccc(C(=O)CC(=O)Nc2ccc([N+](=O)[O-])cc2)cc1	GRIN3A LBD mod 37
Cc1cccc(CCN=c2c([N+](=O)[O-])nn(-c3ccccc3)n2O)c1	none
O=C1C(Cc2ccccc2)Nc2ncnc(N3CCc4ccccc4C3)c2N1Cc1ccccc1 (stereo unspecified)	NadD inh 39.8 (no result: SMARCA2 act)
COc1ccc(S(=O)(=O)N2CCCC2CNC(=O)C(=O)NC2CCCCCC2)cc1 (stereo unspecified)	GRIN3A LBD mod 16.8 (no result: esBAF inh)
O=C(COC(=O)COc1ccc2c(c1)CCC2)Nc1ccccc1	esBAF inh 42
CCCOc1ccc(CNC(=S)Nc2ccccc2)cc1Cl	GRIN3A LBD mod 18 (no result: Vif inh)
Clc1ccc(CSc2ccc(-c3ccccn3)nn2)cc1	none
COc1ccccc1C(=O)Nn1cnc2ccccc2c1=O	esBAF inh 68
C[C@H](CO)N1C[C@H](C)[C@@H](CN(C)Cc2ccc(C(=O)O)cc2)OCCCC[C@H](C)Oc2ccc(NC(=O)Nc3ccc4c(c3)OCO4)cc2C1=O	none (no result: GRIN3A LBD mod, NadD inh, SMARCA2 act, SKN-1 block, Vif inh)
COc1ccc(CN(C)C[C@H]2Oc3ccc(NC(=O)Nc4c(C)noc4C)cc3C(=O)N([C@H](C)CO)C[C@H]2C)cc1	none (no result: GRIN3A LBD mod, NadD inh, SMARCA2 act, SKN-1 block, Vif inh)
Nc1ccc2oc(-c3ccccn3)nc2c1	none (no result: Vif inh)
Cc1occc1C(=O)NCCCCNC(=O)c1ccoc1C	none (no result: esBAF inh, Vif inh)
CC1Cc2nc(SCC(=O)Nc3ccc4c(c3)OCO4)n(Cc3ccccc3)c(=O)c2S1 (stereo unspecified)	esBAF inh 64
OC1(c2cccc(C(F)(F)F)c2)CCN(c2ccc(-c3ccccc3)nn2)CC1	esBAF inh 67
N#CCCN(CCC#N)c1nncs1	none
O=C(NCCc1ccccn1)c1ccc(S(=O)(=O)N2CCCCCC2)cc1	SKN-1 block 39
CCCC1C2C(=O)N(c3ccccc3)C(=O)C2ON1c1ccccc1 (stereo unspecified)	none (no result: esBAF inh)
CN(C(=O)c1cccc(NC(=O)Cc2ccc(NC(=O)C3CCN(S(=O)(=O)c4cccc([N+](=O)[O-])c4)CC3)cc2)c1)C1CCCC1	none
O=C(COC(=O)c1ccco1)Nc1ccc([N+](=O)[O-])cc1Cl	none
CCn1c2ccccc2c2cc(NC(=O)CSc3nnc(-c4ccc(OC)c(OC)c4)n3N)ccc21	SKN-1 block 36
O=C1C2C3C=CC(C4CC34)C2C(=O)N1/N=C/c1ccc(-c2ccc([N+](=O)[O-])cc2)o1 (stereo unspecified)	none
O=C(c1cc(-c2ccccc2)on1)N1CCCCCC1	esBAF inh 55.1
O=C(c1cc(-c2ccc(Cl)cc2Cl)on1)N1CCOCC1	none
COc1ccc(N=Nc2cc(C)c(O)c(CN3CCCCC3)c2)cc1	SKN-1 block 50
C[C@H](NC(=O)C[C@@H]1CC[C@@H](NC(=O)Cc2ccccn2)[C@H](CO)O1)c1ccccc1	none (no result: GRIN3A LBD mod, NadD inh, SMARCA2 act, SKN-1 block, Vif inh)

Screening data as filed in PubChem.
